Measurements reported in PubChem BioAssay (Tox21).
Inconclusive results are not listed. Where a call stands in place of a potency, no number is given. Some structures have more than one record in an assay (separate samples or runs), and their calls can disagree. Calls of active or inactive are those of the source. Calls follow the shape of the full dose curve.

biological target: Peroxisome proliferator-activated receptor gamma (Homo sapiens) (UniProt P37231); test: qHTS assay to identify small molecule antagonists of the peroxisome proliferator-activated receptor gamma (PPARg) signaling pathway (AID 743191); conditions: HEK293H PPARg-UAS-bla, beta-lactamase ratio, antagonist, 17 h; series mostly up to 62.6 µM; ratio activity, negative = inhibition: at the top concentration; also: nearly all actives have a fitted effect of over 30% in size
Sequence (P37231 whole entry, looked up): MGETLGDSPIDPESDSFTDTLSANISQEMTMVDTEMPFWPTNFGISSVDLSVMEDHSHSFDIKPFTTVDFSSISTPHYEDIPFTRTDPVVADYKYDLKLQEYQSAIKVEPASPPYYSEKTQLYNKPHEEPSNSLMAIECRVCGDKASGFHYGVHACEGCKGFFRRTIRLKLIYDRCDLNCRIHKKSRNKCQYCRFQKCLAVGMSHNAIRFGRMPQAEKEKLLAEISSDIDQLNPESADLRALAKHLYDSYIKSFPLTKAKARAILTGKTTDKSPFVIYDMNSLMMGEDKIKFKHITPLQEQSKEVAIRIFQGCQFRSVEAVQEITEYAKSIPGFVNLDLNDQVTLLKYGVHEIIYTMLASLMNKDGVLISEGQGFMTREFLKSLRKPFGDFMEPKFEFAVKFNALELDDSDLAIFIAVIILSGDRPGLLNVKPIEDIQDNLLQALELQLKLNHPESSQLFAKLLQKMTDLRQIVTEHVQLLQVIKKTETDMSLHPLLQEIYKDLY
Text: U.S. Tox21 Program National Center for Advancing Translational Sciences [NCATS] NIH Chemical Genomics Center [NCGC] U.S. Environmental Protection Agency [EPA] National Institutes of Environmental Health Sciences [NIEHS] National Toxicology Program [NTP] U.S. Food and Drug Administration [FDA] Tox21 Assay Overview: The peroxisome proliferator-activated receptors (PPARs) are lipid-activated transcription factors of the nuclear receptor superfamily with three distinct subtypes namely PPAR alpha, PPAR delta (also called PPAR beta) and PPAR gamma (PPARg). All these subtypes heterodimerize with Retinoid X receptor (RXR) and these heterodimers regulate transcription of various genes. PPAR-gamma receptor (glitazone receptor) is involved in the regulation of glucose and lipid metabolism. To identify the compounds that inhibit PPAR-gamma signaling, GeneBLAzer PPAR gamma UAS-bla HEK293H cell line (Invitrogen, Carlsbad, CA, USA) containing a beta-lactamase reporter gene under control of an Upstream Activator Sequence (UAS) was used to screen the Tox21 compound library.
Tox21 Assay Protocol Summary: PPARg-bla cells were dispensed at 3000 cells/6uL/well in 1536-well black wall/clear bottom plates using a Multidrop Combi (Thermo Fisher Scientific, Waltham, MA) dispenser. After the assay plates were incubated at 37C and 5% CO2 for 5 h, 23 nL of compounds dissolved in DMSO, positive controls or DMSO only was transferred to the assay plate by a Pintool station (Kalypsys, San Diego, CA). The assay plates were incubated at 37C for 17 h. After 1 uL of LiveBLAzerTM B/G FRET substrate was added using a Bioraptr Flying Reagent Dispenser (FRD) workstation (Beckman Coulter, Indianapolis, IN, USA), the plates were incubated at room temperature for 1 h, and fluorescence intensity was measured by an Envision plate reader (PerkinElmer, Shelton, CT).
Potency is read from the fitted curve at half-maximal effect.

Compound	Potency	ratio activity, negative = inhibition
COc1ccccc1/C=C/C=O	inactive	–
Brc1cc(Oc2cc(Br)c(Br)c(Br)c2Br)c(Br)c(Br)c1Br	–	10.2% (inactive)
OC1CCCCCCCCCCC1	–	6.76% (inactive)
Cc1ncc[nH]1	–	-28.7% (inactive)
OC(CCl)CCl	inactive	–
CC(C(=O)O)c1cccc(C(=O)c2ccccc2)c1 (stereo not given)	–	3.66% (inactive)
c1cc(-c2ccncc2)ccn1	inactive	–
O=S(=O)(O)c1ccc(O)cc1	inactive	–
Nc1ccc(S(=O)(=O)Nc2cnc3ccccc3n2)cc1	inactive	–
CCCCCCCCCCCO	–	3.45% [at 81.1 µM] (inactive)
CCC(C)OC(=O)c1ccc(O)cc1 (stereo not given)	–	14.1% [at 81.1 µM] (inactive)
CCCCCCCCCC(=O)OC	inactive	–
Cc1cccc([N+](=O)[O-])c1C	–	9.64% [at 81.1 µM] (inactive)
CCC(C)(O)CCCC(C)C (stereo not given)	inactive	–
CCOC(=O)C(C#N)=C(c1ccccc1)c1ccccc1	49 µM (active) and inactive	–
CCCCNS(=O)(=O)c1ccccc1	–	-15.7% (inactive)
Cc1ccc(C)c(O)c1C	inactive	–
COC(=O)c1ccccc1	–	-4.75% (inactive)
CC1=CC2C3CC(C=C3C)C2C1 (stereo not given)	–	-24.6% (inactive)
CC(CCC(=O)O)(c1ccc(O)cc1)c1ccc(O)cc1	inactive	–

Compound	Potency	ratio activity, negative = inhibition
O=C(/C=C/C=C/c1ccc2c(c1)OCO2)N1CCCCC1	43.7 µM (active)	–
Nc1ccc(Cl)cc1Cl	inactive	–
CCC(C)c1ccccc1O (stereo not given)	inactive	–
CCOCCOCCO	inactive	–
CCCc1c(OCCCCc2nn[nH]n2)ccc(C(C)=O)c1O	8.71 µM (active)	–
COC(=O)CCC(=O)OC	–	6.77% [at 81.1 µM] (inactive)
CC(C)Oc1ccc2c(=O)c(-c3ccccc3)coc2c1	–	2.32% (inactive)
COc1ccc(C(=O)CC(=O)c2ccc(C(C)(C)C)cc2)cc1	inactive	–
CCCCC(CC)COCC1CO1 (stereo not given)	inactive	–
C=C(C)C(=O)OCCOC(=O)C(=C)C	inactive	–
Clc1nc(Cl)c(Cl)c(Cl)c1Cl	inactive	–
CCC(C)CO (stereo not given)	inactive	–
NNc1ccc(C(=O)O)cc1	inactive	–
CN1C(C(=O)Nc2ccccn2)=C(O)c2ccccc2S1(=O)=O	–	-23% [at 81.1 µM] (inactive)
CCCCC(CC)COC(=O)c1ccc(N(C)C)cc1 (stereo not given)	inactive	–
O=C(c1ccccc1)c1ccc(O)cc1O	–	9.23% (inactive)
COc1ccc(OC)c(C(O)CNC(=O)CN)c1 (stereo not given)	–	9.8% (inactive)
Nc1ncn([C@@H]2O[C@H](CO)[C@@H](O)[C@H]2O)c(=O)n1	–	13.2% (inactive)
COc1cccc2c1C(=O)c1c(O)c3c(c(O)c1C2=O)C[C@@](O)(C(=O)CO)C[C@@H]3O[C@H]1C[C@H](N)[C@H](O)[C@H](C)O1	2.37 µM (active)	–
Cc1ccc2c(n1)Oc1ccc(C(C)C(=O)OCC(=O)N(C)C)cc1C2 (stereo not given)	inactive	–
